Test results published in PubChem BioAssay AID686978 (National Center for Advancing Translational Sciences (NCATS), 2013).
Screen size: about 420,000 compounds; about 64,000 (15%) were called active. Not shown: some 27% with an inconclusive outcome. The list is a sample of the results. Unmarked numbers belong to inactive results. The call rests on the fitted dose curve; in most records, active means well fitted inhibition curve with a large enough effect; inconclusive means small, poorly fitted or top-dose-only effect; inactive means flat fitted curve, though single readings scatter.

experiment: qHTS for Inhibitors of human tyrosyl-DNA phosphodiesterase 1 (TDP1): qHTS in cells in absence of CPT; conditions: DT40 Tdp1-/- hTDP1 cells, no CPT, ATP luminescence, 48 h; activity change, negative = growth inhibition: at 46.2 µM (top of the series); further: nearly all actives have a fitted effect of over 55% in size
Method in brief: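 Luminescent ATP content (CellTiter-Glo) served as the growth readout. Knockout chicken DT40 cells expressing human TDP1 were exposed to compounds without camptothecin for a minimum 48 hr at 37 °C.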
On the % scale 0 is the no-effect control and ±100 the full control effect; potency means the concentration at half of the fitted maximal effect.

SMILES | activity change, negative = growth inhibition [%] | Potency
S=c1[nH]nc2c3c4c(sc3ncn12)CCCC4 | -22.7 | 
CCN(CC)CCn1c2c(c(SCC(=O)Nc3nc4ccccc4s3)nc1=O)CCCC2 | -54.2 | 
COC(=O)Cc1c(-c2[nH]c3ccccc3c2CC(=O)OC)[nH]c2ccccc12 |  | 14.6 µM (active)
COc1ccccc1NC(=O)N(O)C1(C#N)CCCCC1 | -4.03 | 
CSc1nc(-c2ccccc2Cl)nc2c1Cc1c(CO)cnc(C)c1O2 |  | 18.4 µM (active)
CCN(CC)CCC(c1ccc2c(c1)OCO2)c1c(OC)cc(OC)c2c(-c3ccccc3)cc(=O)oc12 (centres undefined) |  | 20.6 µM (active)
O=C1N[C@H](Cc2c[nH]c3ccccc23)COC(=O)[C@H](Cc2ccc(F)cc2)C/C=C\C[C@H]1CC(=O)N(CCO)Cc1ccccc1 |  | 16.4 µM (active)
CC(C)Cn1cnc2c1c(=O)n(CC(O)c1ccccc1)c(=O)n2CC(C)C (centres undefined) | -11.1 | 
Cc1ccc2c(c1)-c1c(cnn1CC(=O)Nc1ccccc1C#N)CO2 | -29.7 | 
COc1ccc2ncc3c(-c4ccc(C)c(C)c4)nn(CC(=O)NC4CCCC4)c3c2c1 |  | 6.51 µM (active)
Cc1cccc2[nH]c(CN(C)C(=O)C3CCC(=O)N(CCc4ccccc4)C3)nc12 (centres undefined) | -10.5 | 
CCCS(=O)(=O)N1CCC(C(=O)NCCc2ccc(OC)c(OC)c2)CC1 | -1.2 | 
Cn1c(SCc2c(F)cccc2Cl)nnc1-c1cnccn1 | -18.6 | 
COc1cccc(NC(=O)c2ccc(Cn3cc([N+](=O)[O-])cn3)o2)c1 | -26.5 | 
CCNC(=O)CSc1nc(-c2ccccc2)cs1 | 3.72 | 
O=C(COC(=O)c1ccc(F)cc1)NCC1COc2ccccc2O1 (centres undefined) | -12.8 | 
CC(=O)NS(=O)(=O)c1ccc2c(c1)Cc1cc(S(=O)(=O)NC(C)=O)ccc1-2 | -11 | 
COc1ccc(/C=C(\C#N)C(=O)ONC2=NCCCCC2)cc1 |  | 20.6 µM (active)
CCN(C(=O)CSc1nnc(-c2ccc(OC(F)F)cc2)n1N)C1CCS(=O)(=O)C1 (centres undefined) | -2.01 | 
CCOCCn1c(C(C)C)nc2ccccc21 | -25.3 | 
Brc1cc(Br)c(Oc2cc(Br)c(Br)cc2Br)cc1Br | -18.6 | 
O=C(C=CC(=O)Nc1ccc(F)cc1F)Nc1ccc(F)cc1F | 3.85 | 
CCCCCC(=O)Nc1ccc(-c2cn3cccnc3n2)cc1 | -3.49 | 
COc1ccc(NC(=S)N2CCC(NC(=O)c3cccc(F)c3)CC2)cc1 | -22.5 | 
C[C@]12CC[C@H](O)CC1=CCC1C2CC[C@@]2(C)C1CC[C@@H]2NC(=O)CCC(=O)O (some centres undefined) | -8.9 | 
COc1ccc(-c2ccc(C(=O)NC(C)C)c3occc23)c(C)c1 |  | 16.4 µM (active)

SMILES | activity change, negative = growth inhibition [%] | Potency
CC(C)(C)NC(=O)COc1ccc(CNc2ccc3[nH]c(=O)[nH]c3c2)cc1 | -19.9 | 
CCS(=O)(=O)N1CCC(N2CCN(c3ccccc3)CC2)CC1 | -2.72 | 
Cc1ccc(CNC(=O)C2CCCN2C(=O)NCc2ccccc2)cc1 (centres undefined) | -7.07 | 
CC1C(=O)N(Cc2cn(CC3CCCCC3)nn2)CCS(=O)(=O)N1Cc1ccc(-c2cccc(N(C)C)c2)cc1 (centres undefined) |  | 7.31 µM (active)
Cc1ccc(C)c(S(=O)(=O)Nc2cccc(-n3cnnn3)c2)c1 | 3.02 | 
CCc1cc(-c2nnc(SCC(=O)NC3CC3)n2C)cs1 | 1.5 | 
O=Cc1cn(CCOc2ccc(F)cc2)c2ccccc12 |  | 11.6 µM (active)
CCOC(=O)c1[nH]c(C)c(CCC(=O)NCc2ccccc2C)c1C | -8.09 | 
O=C(/C=C/c1ccco1)Nc1cccc(-c2nc3ccccc3[nH]2)c1 |  | 23.1 µM (active)
CC(C)CCNC(=O)c1cccnc1Sc1ccccc1 | -12.3 | 
CC(=O)Cc1nsc(NC(=O)c2ccc(COc3ccc(C)cc3)o2)n1 | 1.76 | 
COc1ccc(C2C(C(C)=O)=C(O)C(=O)N2Cc2cccnc2)cc1 (centres undefined) | -13.7 | 
CCCCNC(=O)OC(C)CNC(=O)OC (centres undefined) | 12.1 | 
O=C(NC(Cc1ccccc1)C(=O)N1CCCC(C(F)(F)F)C1)c1ccccc1 (centres undefined) | -7.09 | 
COc1ccc(OC)c(NC(=O)Cc2cccs2)c1 | -10.7 | 
O=C(NCCN=C1NS(=O)(=O)c2ccccc21)c1ccc(S(=O)(=O)N2CCOCC2)cc1 | -8 | 
O=C(NCc1ccco1)c1nc(-c2ccccc2)n(-c2ccccc2)n1 | -18.6 | 
O=[N+]([O-])c1ccc(C=Nc2ccc(Cl)cc2Cl)s1 |  | 13 µM (active)
Cn1c(=O)c2c(nc(NCCNC(=O)c3ccco3)n2Cc2ccccc2F)n(C)c1=O |  | 18.4 µM (active)
CCOc1ccc(NC(=O)c2cc(C)nc3ccccc23)cc1 | -0.374 | 
COc1ccc(CNC(=O)CC2Oc3ccc(C)cc3NC2=O)cc1 (centres undefined) | -9.89 | 
CCN1CCN(c2nc(Nc3cccc(F)c3)nc(N)c2[N+](=O)[O-])CC1 | -20.6 | 
O=C(COc1ccccc1)Nc1cc2c3c(c1)CC(=O)N3CCC2 | -10.3 | 
CCOC(=O)c1sc2nc(SC)nc(-c3ccccc3)c2c1N | -8.81 | 
O=c1[nH]nc(Cc2ccccn2)c2ccccc12 | 6.26 | 
CCN(CC(=O)NCc1ccc(Cl)cc1)C(=O)CSc1ccccc1 | -21.6 | 

SMILES | activity change, negative = growth inhibition [%] | Potency
Cc1ccc(C)c(NC(=O)NNC(=O)c2ccc3ccccc3c2O)c1 | -26.2 | 
COc1ccccc1NC(=O)C1=C(C)Nc2nc3ccccc3n2C1c1cccs1 (centres undefined) |  | 3.26 µM (active)
O=C(O)CN(Cc1ccco1)S(=O)(=O)c1ccccc1 | -1.89 | 
CCCNC(=O)c1cc2c(c(-c3cccc(-c4ccc(C#N)cc4)c3)n1)[C@@H](CCO)N(C(=O)CC)C2 |  | 18.4 µM (active)
COc1ccccc1CC1(C)C(=O)Nc2ccc(OC(F)(F)F)cc21 (centres undefined) | -55.2 | 
COCCCNC(=O)/C=C/c1ccc(OCc2c(F)cccc2Cl)cc1 | 2.03 | 
CS(=O)(=O)N1CCC2(CCN(c3ccncc3)CC2)CC1 | -21.5 | 
Cc1ccc2nc(CNC(=O)c3ccccc3)[nH]c2c1 | -0.575 | 
Cc1cccc([C@@H]2[C@@H]3C(=O)N(Cc4ccccc4)C(=O)[C@@H]3[C@]3(Cc4ccc(Cl)cc4)C(=O)N(c4cccc(Cl)c4)C(=O)N23)c1 | -6.02 | 
COc1cc(OC)c(C2=NOC(C(=O)Nc3c(C)n(C)n(-c4ccccc4)c3=O)C2)cc1Cl (centres undefined) | -21.7 | 
Cc1cccc(N=C2NC(=O)/C(=C/c3cn(C)c4ccccc34)S2)c1 |  | 16.4 µM (active)
CCOc1ccc(NC(=O)CC2C(=O)N(c3ccccc3)C(=O)N2CCOC)cc1 (centres undefined) | 0.538 | 
Cc1ccc(C)c(N2CCN(Cc3nnc(-c4ccccc4)o3)CC2)c1 | -24.4 | 
CC(=O)CC(CC(=O)NC1CCCCC1)c1ccccc1 (centres undefined) | -5.74 | 
O=C(NCCC1CCCCN1S(=O)(=O)c1cccs1)C(=O)Nc1ccc(F)cc1F (centres undefined) |  | 2.59 µM (active)
CCS(=O)(=O)c1ccc(C(=O)NC)c(Cl)c1Cl | 2.49 | 
COc1ccc(Cn2ccc3nc(C)c(C(=O)Nc4ccc(C)c(F)c4)cc3c2=O)cc1 | -22.8 | 
CCOC(=O)c1nnn(CC(=O)NC(=O)Nc2ccccc2F)c1C(=O)OCC | -18.3 | 
Cc1cc(C)c2nc(NC(=O)c3ccc4c(c3)OCO4)sc2c1 | -19.9 | 
Cc1nn(C)cc1N1C(=O)c2cccc3c(N)ccc(c23)C1=O | -21.5 | 
N#CCC(=O)NC(=O)NCC1CC1 | -5.15 | 
c1ccc2c(CNn3cnnc3)cccc2c1 | 5.72 | 
CN1CCN(c2ccc(NC(=O)c3ccccc3)cc2)CC1 | 28.4 | 
CC(=O)c1cccc(NC(=O)COc2ccc(S(=O)(=O)N3CCOCC3)cc2)c1 | -7.65 | 
COc1ccc(-c2nc(S(=O)(=O)c3ccccc3)c(N3CCCCC3)o2)cc1 |  | 18.4 µM (active)
CCCCS(=O)(=O)c1oc(-c2cccs2)nc1S(=O)(=O)c1ccccc1 |  | 1.16 µM (active)

SMILES | activity change, negative = growth inhibition [%] | Potency
O=C(CC(NS(=O)(=O)c1ccc(Cl)cc1)c1ccco1)NC1CCCC1 (centres undefined) | -3.48 | 
OC[C@@H]1CN(C2CCCC2)C[C@H](n2cnc3c(NC4CCC4)ncnc32)O1 | -14.2 | 
COc1ccc(C2/C(=C(/O)c3ccccc3)C(=O)C(=O)N2C)c(OC)c1 (centres undefined) | -1 | 
COc1cc(OC)c2c(c1)OC(=O)CC2c1cc(OC)c(OC)c(OC)c1 (centres undefined) | 4.96 | 
Cc1ccc(/C=N/NC(=O)c2sccc2OCc2ccc(F)cc2)cc1 |  | 18.4 µM (active)
N#CC1=C(N)N(c2ccccc2)C2=C(C(=O)CCC2)C1c1ccccc1 (centres undefined) | -9.89 | 
CSC1=NCCN1C(=O)c1ccc(S(=O)(=O)N2CCOCC2)cc1 | -6.06 | 
CC(C)OCCCn1c(SCC(=O)c2ccccc2)nc2c(sc3ccccc32)c1=O | 7.97 | 
COC(=O)CNC(=O)c1ccccc1[N+](=O)[O-] | 1.91 | 
CCOc1ccc(CN2CCC(n3nccc3NC(=O)C3CC3)CC2)cc1CO | 1.56 | 
O=C(Oc1ccccc1Cl)c1ccc(N2CCOCC2)c([N+](=O)[O-])c1 | -15.9 | 
CCOC(=O)C1CCN(C(=O)C2CCN(S(=O)(=O)c3c(C)noc3C)CC2)CC1 | -14 | 
O=C(c1ccccc1)c1ccc2nc(N3CCCCC3)c3nncn3c2c1 |  | 13 µM (active)
Cn1c(=O)c2ccccc2n(CC(=O)Nc2ccc3c(c2)OCCO3)c1=O |  | 9.2 µM (active)
O=C(Nc1ccnc(-c2ccncc2)n1)c1cccs1 | 11 | 
Cc1cccc(NC(=O)CN2C(=O)c3ccccc3C2=O)c1C | 1.62 | 
C[C@@H]1CN([C@@H](C)CO)C(=O)c2cc(NC(=O)C3CC3)ccc2O[C@H]1CN(C)C | -12.9 | 
CC1=CCC2C(=O)N(c3cccc(C(=O)NC(C)c4ccccc4)c3)C(=O)C2C1 (centres undefined) | 7.3 | 
CNN/C(N=Cc1ccc([N+](=O)[O-])s1)=N\S(=O)(=O)c1cc(C)c(Cl)cc1SCc1ccccc1 |  | 1.3 µM (active)
CC(C)Cc1ccc(C(C)C(=N)N)cc1 (centres undefined) |  | 6.51 µM (active)
CC(C)CCNC(=O)CCNS(=O)(=O)c1ccc(Cl)cc1 | -5.64 | 
O=C(Nc1ccccc1)c1ccco1 | 13.4 | 
O=C(Nc1nsc(-c2ccccc2)n1)c1ccncc1 | -26.7 | 
O=C(OCCN=C1NS(=O)(=O)c2ccccc21)c1cccc([N+](=O)[O-])c1 | -22.8 | 
O=C(CSc1cn(CC(=O)N2CCOCC2)c2ccccc12)Nc1ccccc1 | -19.5 | 
CC(=O)Nc1cc(C(=O)NCc2ccc(F)cc2)ccc1Sc1ccc(F)cc1 | -96.8 | 
